# PubChem BioAssay (NCI)
# About 83,000 compounds went through this panel and 20% of them were active in at least one assay; those are over-represented in the sample as a whole.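 Method: cells in 96-well plates; compound added at one concentration; 48 h incubation; percent growth measured; values under 10 scored active.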 The source made the active and inactive calls.
# Columns and labels:
# Assay in all cases: NCI-60 one-dose screen, 48 h (100 = growth as untreated, 0 = no growth, -100 = all killed)
# Conditions in all cases: 10 µM
# EKVX NSCLC = tested on: EKVX NSCLC
# SN12C renal = tested on: SN12C renal
# UO-31 renal = tested on: UO-31 renal
# ACHN renal = tested on: ACHN renal
# CAKI-1 renal = tested on: CAKI-1 renal
# MOLT-4 leukemia = tested on: MOLT-4 leukemia
# SR leukemia = tested on: SR leukemia
# RPMI-8226 leukemia = tested on: RPMI-8226 leukemia
# OVCAR-8 ovarian = tested on: OVCAR-8 ovarian
# OVCAR-5 ovarian = tested on: OVCAR-5 ovarian
# OVCAR-4 ovarian = tested on: OVCAR-4 ovarian
# SK-OV-3 ovarian = tested on: SK-OV-3 ovarian
# IGROV1 ovarian = tested on: IGROV1 ovarian
# OVCAR-3 ovarian = tested on: OVCAR-3 ovarian
# NCI/ADR-RES ovarian = tested on: NCI/ADR-RES ovarian
# T-47D breast = tested on: T-47D breast
# TK-10 renal = tested on: TK-10 renal
# CCRF-CEM leukemia = tested on: CCRF-CEM leukemia
# HS 578T breast = tested on: HS 578T breast
# A498 renal = tested on: A498 renal
SMILES,growth (EKVX NSCLC),growth (SN12C renal),growth (UO-31 renal),growth (ACHN renal),growth (CAKI-1 renal),growth (MOLT-4 leukemia),growth (SR leukemia),growth (RPMI-8226 leukemia),growth (OVCAR-8 ovarian),growth (OVCAR-5 ovarian),growth (OVCAR-4 ovarian),growth (SK-OV-3 ovarian),growth (IGROV1 ovarian),growth (OVCAR-3 ovarian),growth (NCI/ADR-RES ovarian),growth (T-47D breast),growth (TK-10 renal),growth (CCRF-CEM leukemia),growth (HS 578T breast),growth (A498 renal)
COc1ccccc1CNCCN1C(=O)c2ccc3c4c(ccc(c24)C1=O)C(=O)N(CCNCc1ccccc1OC)C3=O,-78.1% (active),-91% (active),-92.4% (active),-59.6% (active),-31.3% (active),-41.9% (active),-47.1% (active),-67.7% (active),-77.7% (active),-52.6% (active),-99.7% (active),-79.6% (active),-72.5% (active),-78.5% (active),-62.6% (active),-65.8% (active),,,,
CN(C)c1ccc(-c2cc(-c3cccc(NS(C)(=O)=O)c3)nc(N)c2C#N)cc1,17.3% (inactive),37.9% (inactive),11.2% (inactive),26.1% (inactive),,24.3% (inactive),9.27% (active),,30% (inactive),52% (inactive),45.7% (inactive),15.1% (inactive),80.4% (inactive),-48.2% (active),,80.4% (inactive),42.1% (inactive),15.9% (inactive),15.3% (inactive),
ClCC#CCSc1ncnc2c1ncn2CC#CCCl,10.5% (inactive),20.2% (inactive),2.36% (active),11.7% (inactive),,15.4% (inactive),14.6% (inactive),,24.4% (inactive),14.1% (inactive),34.3% (inactive),45.7% (inactive),30.7% (inactive),-27.5% (active),,-23.1% (active),71.1% (inactive),14.9% (inactive),107% (inactive),
CCCCCCN(CCCCCC)CC(O)c1ccc2c3c(cccc13)CC2 (centres undefined),71.5% (inactive),61.4% (inactive),32% (inactive),53.8% (inactive),59.6% (inactive),53.3% (inactive),21.7% (inactive),27.5% (inactive),68.4% (inactive),48.9% (inactive),72.4% (inactive),69.9% (inactive),39.4% (inactive),80.6% (inactive),56.5% (inactive),30.2% (inactive),,,69.1% (inactive),24.5% (inactive)
COc1ccc2c(c1)-c1c(c3cc(OC)ccc3n(CCN(C)C)c1=O)C2=O,34.5% (inactive),24.6% (inactive),-24.7% (active),8.27% (active),1.94% (active),1.5% (active),-12.4% (active),-14.9% (active),4.46% (active),46.3% (inactive),-28.3% (active),28.7% (inactive),-25.6% (active),6.8% (active),-1.87% (active),63.8% (inactive),,3.78% (active),25.7% (inactive),48.6% (inactive)
CCN(CC)CCNC(=O)c1ccc(NC(C)=O)cc1,100% (inactive),94.6% (inactive),98.3% (inactive),,95.2% (inactive),107% (inactive),101% (inactive),112% (inactive),106% (inactive),,108% (inactive),102% (inactive),112% (inactive),121% (inactive),96.9% (inactive),99.7% (inactive),103% (inactive),114% (inactive),,78.7% (inactive)
C/C(=N\Nc1nc2ccccc2s1)c1ccncn1,22.7% (inactive),46.7% (inactive),19.8% (inactive),12.6% (inactive),29.9% (inactive),2.87% (active),17.8% (inactive),-26.4% (active),,38.9% (inactive),-12.3% (active),37.7% (inactive),-22.2% (active),21.2% (inactive),22.9% (inactive),-0.411% (active),,5.95% (active),73.5% (inactive),63.3% (inactive)
N=C1c2nc3n(c2C(=O)c2nc4n(c21)CCCC4)CCCC3,95.6% (inactive),-86.1% (active),46.9% (inactive),69.4% (inactive),88.8% (inactive),85.4% (inactive),69.5% (inactive),82.2% (inactive),91.5% (inactive),-57.8% (active),96.2% (inactive),95% (inactive),,98.4% (inactive),85.7% (inactive),71.9% (inactive),,,-28.7% (active),52.1% (inactive)
COc1cc(C(=O)N2CCN(c3ccccc3OC)CC2)c(N)cc1OCCCN1CCN(c2ccccc2OC)CC1,83.2% (inactive),98.6% (inactive),62.4% (inactive),88.8% (inactive),,53.8% (inactive),67.7% (inactive),56.4% (inactive),101% (inactive),81.6% (inactive),77.7% (inactive),75.4% (inactive),77.6% (inactive),77.7% (inactive),80.1% (inactive),50.9% (inactive),113% (inactive),,,117% (inactive)
CCOC(=O)C(NC(=O)C(Cl)Cl)C(O)c1ccccc1 (centres undefined),109% (inactive),98.8% (inactive),97.6% (inactive),107% (inactive),,98.3% (inactive),107% (inactive),,102% (inactive),102% (inactive),110% (inactive),116% (inactive),77.7% (inactive),109% (inactive),108% (inactive),107% (inactive),104% (inactive),,120% (inactive),99.2% (inactive)
NC(=O)c1ccc(-c2cccc3c(=O)nc(N4CCOCC4)oc23)cc1,97.3% (inactive),104% (inactive),89.2% (inactive),100% (inactive),,103% (inactive),92% (inactive),104% (inactive),101% (inactive),96.8% (inactive),90.5% (inactive),103% (inactive),103% (inactive),99.4% (inactive),97.3% (inactive),87.8% (inactive),,98.6% (inactive),97.2% (inactive),98.2% (inactive)
COc1cc(OC)cc(-c2cncn2-c2ccc(-c3nc4cc(OC)cc(OC)c4s3)cc2)c1,51.3% (inactive),80.4% (inactive),49.5% (inactive),67.4% (inactive),29% (inactive),44.3% (inactive),35.5% (inactive),44.6% (inactive),80.7% (inactive),99.9% (inactive),,70.5% (inactive),56.1% (inactive),20.3% (inactive),21.2% (inactive),62.8% (inactive),,21.6% (inactive),50.3% (inactive),
CCOCCOCCOCCOCCOCCOCCOCCOCCOCCO (tested in a mixture with another compound),12.7% (inactive),10.5% (inactive),19.1% (inactive),,13.1% (inactive),-49.5% (active),-52.4% (active),-33.3% (active),5.89% (active),,21.3% (inactive),38.2% (inactive),30.2% (inactive),-16.8% (active),55.7% (inactive),16.6% (inactive),0.0792% (active),,39.6% (inactive),32.8% (inactive)
O=C1c2ccc3c4c(ccc(c24)C(=O)N1CCNCc1ccccc1)C(=O)N(CCNCc1ccccc1)C3=O,-65.6% (active),-47.3% (active),-59% (active),85.4% (inactive),-56.2% (active),-9.12% (active),-8.22% (active),,2.34% (active),132% (inactive),-97.8% (active),109% (inactive),-75.7% (active),-62.6% (active),,-27.2% (active),,-6.55% (active),102% (inactive),
COc1ccc(-c2cc(-c3cccc(NS(C)(=O)=O)c3)nc(N)c2C#N)cc1,22% (inactive),43.3% (inactive),31.9% (inactive),36.4% (inactive),,19.7% (inactive),16.1% (inactive),,37.6% (inactive),53.8% (inactive),51.3% (inactive),20.3% (inactive),73.4% (inactive),-48.4% (active),,57.5% (inactive),67.5% (inactive),19% (inactive),-14.3% (active),
COc1ccc(C2=NN(C(=O)c3ccc(S(C)(=O)=O)cc3)C(c3ccc(OC)c(OC)c3)C2)c(OC)c1 (centres undefined),98.7% (inactive),100% (inactive),74.9% (inactive),102% (inactive),93.1% (inactive),92.2% (inactive),97.2% (inactive),110% (inactive),108% (inactive),107% (inactive),106% (inactive),84.2% (inactive),106% (inactive),99.9% (inactive),107% (inactive),74.8% (inactive),,103% (inactive),101% (inactive),98.5% (inactive)
